# Hits are enriched below; roughly 4% of the tested compounds scored in any of these assays.
# D1 potentiator: enhances dopamine response at the human D1 receptor. P21728. HEK293 TREx D1 cells, calcium flux, dopamine EC20 potentiation. potentiation, % at 10 µM. 360,000 tested, 0.036% active. AID 504651; in the data active = potentiation above about 30%; note: 0% is about no effect
# TRHR PAM: allosterically enhances the human TRH receptor | P34981 | TRHR cells, fluo-8 calcium fluorescence, EC20 TRH enhancement | enhancement, % at 2 µM | 360,000 tested, 0.66% active | AID 493056; in the data active = enhancement above about 30%; note: 0% is about no effect
# Target sequence (P34981 whole entry, looked up): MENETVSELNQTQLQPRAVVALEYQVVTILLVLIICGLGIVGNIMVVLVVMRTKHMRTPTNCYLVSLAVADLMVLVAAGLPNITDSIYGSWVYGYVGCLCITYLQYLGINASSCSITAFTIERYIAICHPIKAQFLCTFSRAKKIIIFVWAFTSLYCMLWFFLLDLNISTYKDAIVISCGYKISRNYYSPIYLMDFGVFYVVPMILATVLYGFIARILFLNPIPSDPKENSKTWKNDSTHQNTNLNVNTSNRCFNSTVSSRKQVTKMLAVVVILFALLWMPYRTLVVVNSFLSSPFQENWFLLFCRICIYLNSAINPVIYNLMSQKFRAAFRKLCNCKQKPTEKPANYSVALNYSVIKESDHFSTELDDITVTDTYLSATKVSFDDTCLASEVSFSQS
#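 Enhancer read-out: after compound pinning and an initial kinetic agonist-mode read, an EC20 of TRH (10 nM final) was injected and fluo-8 calcium signal (Ex 480/Em 530) followed at 1 s/cycle for 100 cycles in TRHR-expressing cells.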
# TRHR agonist: agonists of human TRH receptor; P34981; activation, % at 2 µM; AID 493084; 360,000 tested, 0.18% active; TRHR cells, calcium flux fluo-8, FDSS agonist mode; note: 0% is about no effect
#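 TRHR-expressing cells loaded with fluo-8 calcium dye; 23 nL library compound pin-transferred, kinetic FDSS fluorescence (Ex 480/Em 530) recorded about 180 s for agonist-induced calcium release, before a 10 nM TRH EC20 addition for potentiator mode.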
# D1 antag: antagonists of human D1 dopamine receptor | P21728 | HEK293 TREx D1 cells, calcium flux, dopamine EC80; active compounds read low | activity change, negative = inhibition, % at 10 µM | 360,000 tested, 3.2% active; in the data active = activity change below about -30%; note: % is set by controls: 0 for no effect and ±100 for the full control effect
#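 Using tetracycline-induced force-coupled D1 Hek293 cells and a calcium dye, signals were followed for 180 s after compound, then for 180 s after EC80 dopamine, to detect inhibitors.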
# Glioma ERSR ind: inducers of ER stress response in human glioma cells; U87-MG GRP78 promoter luciferase reporter, 16 h; Potency, µM, for the others: at the highest dose activation, hits mostly activators; 420,000 tested, 0.02% active; active = well fitted activation curve with a large enough effect; note: potency is the fitted concentration of half-maximal effect; series mostly up to about 76 µM; % of control where 0% means no effect; nearly all actives have a fitted effect of over 35% in size
#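 Stably transfected U87-MG glioma cells carrying a GRP78-based luciferase sensor; 16 h compound incubation. Luminescence end-point read 10 min after Bright-Glo addition at room temperature.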
# D1 ag: agonists of human D1 dopamine receptor; activation, % at 2 µM; P21728; HEK293 T-REx D1 cells, calcium flux, agonist mode; 360,000 tested, 1% active; note: 0% is about no effect
#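 Agonism was scored from calcium flux recorded over 180 s (1 read/s) after pintool compound addition, following a 10-cycle baseline. Cells were inducible force-coupled HEK293 TREx D1, plated overnight at 30 C and loaded with no-wash calcium dye.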
# Numbers without * were called inactive; . = not tested or not shown. Cut-off read from the data, not from the text of the source, unless noted: active = activation above about 30%; inactive = the rest.
SMILES,D1 potentiator,TRHR PAM,TRHR agonist,D1 antag,Glioma ERSR ind,D1 ag
CN1C(=O)C(C)(C)c2cc(S(=O)(=O)NCc3ccc(C(=O)Nc4ccc(Cl)cc4)cc3)ccc21,-2,5,1,-8,-5%,6
COC(=O)c1c(N2C(=O)[C@H]3[C@@H](C2=O)[C@]2(C(=O)Nc4c(C)cc(C)cc42)N2CCC[C@@H]32)sc(C)c1C,-2,3,1,7,-4%,0
COC(=O)c1ccccc1NC(=O)N(Cc1ccc(C)cc1)Cc1cccn1-c1nnc(N2CCCC2=O)s1,-4,1,0,14,-1%,0
COc1ccccc1NC(=O)NCC(c1ccco1)N1CCCCC1 (configuration not stated),-4,-3,0,-41*,1%,5
O=C(NCc1ccccc1Cl)c1cnc(N2CCOCC2)c2ccccc12,-4,0,0,1,-1%,0
COc1ccc2c(c1)CC/C2=N\OC(=O)c1ccccc1C,-4,-2,1,-2,1%,2
Cc1nccn1CCOc1ccccc1Cl,-7,-5,0,-34*,-2%,7
Cc1ccc(S(=O)(=O)Nc2ncnc3ccccc23)cc1,0,31*,1,7,7%,1
CC(C)C[C@H](NC(=O)N1CC(=O)Nc2ccccc21)C(=O)N[C@H](C(=O)O)c1ccccc1,-1,33*,0,-27,-3%,0
COC(=O)C1=NN(c2ccc(C)cc2)C2C(=O)N(c3ccccc3OC)C(=O)C12 (configuration not stated),-1,-2,0,-16,-5%,1
Cc1nc(CSc2nsc(/C=C/N(C)C)c2C#N)cs1,-8,-4,23,-10,0%,31*
CN(C)Cc1cc(CCNC(=O)c2ccc(Cl)cc2)ccc1O,-10,6,-1,-37*,-3%,4
CN(C)C(=O)c1ccc(NC(=O)CSc2nc3ccccc3[nH]2)cc1,-7,-5,1,-2,3%,2
CCOC(=O)C1=C(COC(=O)c2ncc(Cl)c(Cl)c2Cl)NC(=O)NC1C (configuration not stated),-4,-5,0,-49*,9%,-2
O=C(CCN1CCN(c2ccccc2)CC1)c1ccc(Br)cc1,-17,-3,1,-30*,-12%,2
C=CCn1c(SCC(=O)/C(C#N)=C(\C)N)nnc1C1CCCCC1,-8,9,0,-75*,-4%,2
COc1ccc(CC(=O)OCC(=O)NC(=O)NC2CCCCC2)cc1,-2,39*,0,3,-5%,2
CCc1ccc(CNC(=O)CN2CCSc3ccccc32)cc1,0,3,0,1,-1%,4
COc1ccc(CCC(=O)Nc2ccc(OC)c(S(=O)(=O)N3CCCCC3)c2)cc1OC,-5,-1,0,3,-4%,-1
CN(Cc1cccc(F)c1)CC(O)COCc1ccccc1Cl (configuration not stated),-2,-4,0,1,-5%,3
CC1(C)CC(NC(=O)CSc2ccccc2)CC(C)(C)N1,-1,-2,-1,-34*,0%,1
Cc1c(C(=O)Nc2ccc(F)c(Cl)c2)oc2ccc(S(=O)(=O)N(C)C3CCCCC3)cc12,-2,6,0,-21,-2%,2
CCOC(=O)CSC1=NC(=O)/C(=C/c2ccc(OC)cc2)S1,-8,0,1,-37*,-9%,6
CCOC(=O)N1CCC(NS(=O)(=O)c2cc3c(cc2C)NC(=O)CO3)CC1,-8,2,0,-19,-4%,3
COc1ccc([C@]23Cc4cc(OC)c(OC)cc4C(O2)c2c(cc(-c4ccccc4)oc2=O)O3)cc1,-2,-8,0,-13,.,0
SMILES,D1 potentiator,TRHR PAM,TRHR agonist,D1 antag,Glioma ERSR ind,D1 ag
CCOc1cc(C(=O)NC)cc(Br)c1OC,-7,25,-1,-20,0%,2
COc1ccc(N2CCN(C(=O)COC(=O)c3nc(Cl)ccc3Cl)CC2)cc1,.,.,.,.,-6%,.
CCC(Oc1ccc(C)cc1)C(=O)Nc1ccc2c(c1)n(C)c(=O)n2C (configuration not stated),5,2,-2,26,-4%,2
CCN(C(=O)COC(=O)c1cc(S(=O)(=O)N2CCOCC2)c(Cl)cc1Cl)C1CCS(=O)(=O)C1 (configuration not stated),1,3,1,17,-5%,0
Cc1ccc(C)c(-c2nc(Cn3c(=O)cc(-c4ccccc4)c4c(C)nn(C)c43)c(C)o2)c1,-3,3,32*,14,-4%,3
CCOC(=O)N1CCN(CC(O)COc2ccccc2C(C)(C)C)CC1 (configuration not stated),1,4,0,-8,-1%,7
COc1cccc(NC(=O)CN(C)C(=O)Cc2n[nH]c(=O)c3ccccc23)c1,1,-1,0,-7,0%,3
CCOC(=O)Nc1ccc2nc(Sc3ccc(Cl)cc3)sc2c1,-6,-7,0,-34*,-5%,7
COc1cccc(OCC(=O)NNC(=O)CCc2ccccc2)c1,11,-8,0,-6,-3%,3
Cc1ccc(NC(=O)CCCSc2nc3ccccc3[nH]2)cc1,-1,4,-1,-33*,0%,1
CCN1CCN(CCCNC(=O)Cn2c(-c3cccs3)cc3cc(F)ccc32)CC1,4,6,-1,-6,-1%,36*
CCOC(=O)C1CCN(C(=O)COC(=O)c2cccc(F)c2)CC1,-2,36*,0,0,-1%,5
CC1(C)CCC(=NNC(N)=S)CC1,.,.,.,.,-2%,.
NC(N)=Nc1cc2ccccc2c2ccccc12,-8,7,0,-70*,.,0
O=C(c1cc(-c2ccc(Cl)cc2)on1)N(Cc1cccc(F)c1)Cc1ccco1,0,-3,3,-4,-1%,33*
Cc1ccc(/C=N/NC(=O)Cn2cnc3ccccc32)cc1,-8,-2,0,-43*,-3%,4
COCc1nn2c(N)c(C#N)cnc2c1-c1ccccc1,-4,-7,-1,0,1%,0
Cc1ccc(C(C(=O)NC2CCCC2)N(C(=O)CCC(=O)Nc2cc(C)on2)c2ccccc2)cc1 (configuration not stated),-3,-4,0,3,-4%,1

# Screening results deposited in PubChem BioAssay by National Center for Advancing Translational Sciences (NCATS).
